A number with no mark means an inactive call. Records with an inconclusive call do not appear. A call without a number means that no potency is given here. The source made the active and inactive calls. Unless noted, the call rests on the fitted dose curve; in most records, active means well fitted curve in the direction sought with a large enough effect in the repeat runs; inconclusive means weak or mixed curves; inactive means no such curve, though single readings can be large; an effect the other way counts as inactive or inconclusive.
How the values were obtained:
[1] = target: Progesterone receptor (Homo sapiens) (UniProt P06401); test: qHTS assay to identify small molecule agonists of the progesterone receptor (PR) signaling pathway (AID 1346784; calls by dose curve; further: nearly all actives have a fitted effect of over 30% in size)
In short: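 Agonist qHTS: compounds pinned onto 3,000 PR-UAS-bla HEK 293T cells per well in charcoal-stripped serum medium, 16hr at 37C, then beta-lactamase activity measured by LiveBLAzer FRET fluorescence after 2 hours at room temperature.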

[2] = target: Progesterone receptor (Homo sapiens) (UniProt P06401); test: qHTS assay to identify small molecule antagonists of the progesterone receptor (PR) signaling pathway (AID 1346795; active means well fitted inhibition curve with a large enough effect in the signal ratio in the repeat runs, not every such curve was filed as active; the % refers to the signal ratio; further: potency means the concentration at half of the fitted maximal effect)
In short: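 Antagonist mode with agonist R5020 at 1 nM final and 16 hr incubation at 37C. Reporter was beta-lactamase driven by UAS in HEK293T (PR-UAS-bla), 2% charcoal-stripped serum; signal from LiveBLAzer FRET substrate, 2 hr at room temperature.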

[3] = qHTS assay to identify small molecule agonists of the progesterone receptor (PR) signaling pathway - cell viability counter screen (AID 1346799; calls by dose curve; further: nearly all actives have a fitted effect of over 45% in size; further: potency means the concentration at half of the fitted maximal effect)
In short: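 Cytotoxicity measured by CellTiter-Glo luminescence (30 min, RT) in the same wells as the PR beta-lactamase agonist read. Those HEK293T cells had 16 h compound treatment at 37 C in 2% charcoal-stripped FBS medium.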

[4] = qHTS assay to identify small molecule antagonists of the TGF-beta/Smad signaling pathway - cell viability counter screen (AID 1346824); further: nearly all actives have a fitted effect of over 50% in size
In short: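 SBE-bla HEK 293T cells were plated overnight at 37 C, then given compounds in DMSO plus TGF-beta1 (added as 0.25 ng/mL solution) for 5 hr. After the bla read, CellTiter-Glo was added to the same wells and luminescence read after 30 min at room temperature.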

[5] = qHTS assay to identify small molecule agonists of the TGF-beta/Smad signaling pathway - cell viability counter screen (AID 1346829); further: top concentration of the series differs between compounds; nearly all actives have a fitted effect of over 45% in size
In short: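 CellTiter-Glo luminescence readout; SBE-bla HEK 293T cells, overnight plating, compound 5 hr at 37 C/5% CO2, then bla substrate 2 hr RT, then CellTiter-Glo 30 min RT.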

[6] = qHTS assay to identify small molecule agonists of the TGF-beta/Smad signaling pathway (AID 1346859; active means well fitted activation curve with a large enough effect in the signal ratio in the repeat runs, not every such curve was filed as active; the % refers to the signal ratio; further: series mostly up to about 77 µM)
In short: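 Fluorescence (ex 405 nm; em 460 and 530 nm) was read 2 h after LiveBLAzer FRET substrate at RT. The preceding compound treatment of overnight-plated SBE-bla HEK293T cells lasted 5 h at 37 C.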

[7] = target: Thyrotropin-releasing hormone receptor (Homo sapiens) (UniProt P34981); test: qHTS assay to identify small molecule agonists of the thyrotropin-releasing hormone receptor (TRHR) signaling pathway (AID 1346891; calls by dose curve; further: series mostly up to about 58 µM)
In short: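 Agonist-mode intracellular calcium readout: kinetic fluorescence over 3 min at 1 s intervals after compound addition to TRHR-HEK293 cells (18 h seeded, 2 h dye-loaded at 37 C). Fifteen concentrations, triplicates.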

[8] = Human pregnane X receptor (PXR) small molecule agonists, qHTS cell viability counter screen (AID 1346977); further: nearly all actives have a fitted effect of over 50% in size; further: potency means the concentration at half of the fitted maximal effect
In short: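 Same-well viability read: CellTiter-Fluor added after 23 hr compound exposure, fluorescence measured 1 hr later. Cells were PXR-Luc HepG2 seeded at 2,000/well in 5% charcoal-stripped FBS medium, rested 5 hr before dosing at 37 C.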

[9] = target: Thyrotropin-releasing hormone receptor (Homo sapiens) (UniProt P34981); test: qHTS assay to identify small molecule antagonists of the thyrotropin-releasing hormone receptor (TRHR) signaling pathway (AID 1346877; active means well fitted inhibition curve with a large enough effect in the repeat runs, not every such curve was filed as active; further: series mostly up to about 51 µM)
In short: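 Cells (TRHR-HEK293) are plated and kept 18 h at 37 °C/5% CO2. A calcium-sensitive dye is added for 2 h, compound follows for 5 min at room temperature, and TRH is then given at 1 nM final.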

[10] = qHTS assay to identify small molecule antagonists of the progesterone receptor (PR) signaling pathway - cell viability counter screen (AID 1346798); further: series mostly up to about 92 µM; nearly all actives have a fitted effect of over 50% in size
In short: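 Cytotoxicity read as CellTiter-Glo luminescence (30 min, room temperature) in the same wells as the beta-lactamase readout. HEK293T PR-UAS-bla cells in charcoal-stripped 2% FBS received compound and R5020, then 16 h at 37C, 5% CO2.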

Progesterone receptor (Homo sapiens), sequence (P06401 whole entry, looked up): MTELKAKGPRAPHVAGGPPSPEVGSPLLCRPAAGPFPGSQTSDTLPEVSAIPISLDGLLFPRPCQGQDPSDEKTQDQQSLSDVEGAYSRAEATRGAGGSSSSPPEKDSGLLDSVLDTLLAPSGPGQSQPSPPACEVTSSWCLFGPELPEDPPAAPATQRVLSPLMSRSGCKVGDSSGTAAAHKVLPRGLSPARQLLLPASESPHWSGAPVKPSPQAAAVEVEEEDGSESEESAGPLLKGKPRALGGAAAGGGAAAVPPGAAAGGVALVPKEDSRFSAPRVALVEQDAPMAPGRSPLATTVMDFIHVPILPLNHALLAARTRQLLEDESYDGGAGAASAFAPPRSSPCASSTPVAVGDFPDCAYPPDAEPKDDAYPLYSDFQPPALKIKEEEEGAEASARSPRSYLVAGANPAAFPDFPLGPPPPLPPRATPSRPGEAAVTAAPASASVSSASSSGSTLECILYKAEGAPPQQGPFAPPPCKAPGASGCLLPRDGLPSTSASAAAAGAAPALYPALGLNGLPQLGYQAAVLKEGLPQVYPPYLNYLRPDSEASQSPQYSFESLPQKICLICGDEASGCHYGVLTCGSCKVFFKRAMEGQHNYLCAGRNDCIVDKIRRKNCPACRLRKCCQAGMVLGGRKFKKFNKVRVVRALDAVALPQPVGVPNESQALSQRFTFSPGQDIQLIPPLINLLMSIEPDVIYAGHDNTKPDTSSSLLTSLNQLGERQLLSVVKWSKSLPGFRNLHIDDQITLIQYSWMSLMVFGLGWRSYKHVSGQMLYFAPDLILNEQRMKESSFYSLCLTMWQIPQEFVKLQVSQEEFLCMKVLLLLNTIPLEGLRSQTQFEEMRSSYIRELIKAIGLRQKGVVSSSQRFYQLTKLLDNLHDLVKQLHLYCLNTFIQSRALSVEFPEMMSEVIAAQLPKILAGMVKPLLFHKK
Thyrotropin-releasing hormone receptor (Homo sapiens), sequence (P34981 whole entry, looked up): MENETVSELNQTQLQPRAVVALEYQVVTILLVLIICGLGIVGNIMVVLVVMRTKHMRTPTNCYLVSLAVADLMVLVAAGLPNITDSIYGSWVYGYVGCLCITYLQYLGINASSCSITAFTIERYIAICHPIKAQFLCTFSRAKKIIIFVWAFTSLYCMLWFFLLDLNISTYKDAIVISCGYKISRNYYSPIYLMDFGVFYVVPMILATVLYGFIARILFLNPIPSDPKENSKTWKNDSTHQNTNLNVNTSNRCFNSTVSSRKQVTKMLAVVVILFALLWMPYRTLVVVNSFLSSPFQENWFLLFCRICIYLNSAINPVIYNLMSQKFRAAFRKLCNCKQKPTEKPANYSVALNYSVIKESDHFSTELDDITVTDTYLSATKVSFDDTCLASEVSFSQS

Row | SMILES | outcome [1] | Potency [2] | Potency [3] | Potency [4] | Potency [5] | outcome [6] | Potency [7] | Potency [8] | outcome [9] | Potency [10]
1 | CC(=O)/C=C/C1C(C)=CCCC1(C)C (configuration not stated) | inactive | inactive | inactive | inactive | inactive | inactive | inactive | inactive | – | –
2 | CC(=O)OC/C=C/c1ccccc1 | inactive | inactive | inactive | inactive | inactive | inactive | inactive | inactive | inactive | –
3 | CNS(=O)(=O)Cc1ccc2[nH]cc(CCN(C)C)c2c1 | inactive | inactive | inactive | inactive | inactive | inactive | inactive | inactive | – | –
4 | O=C=NC1CCC(CC2CCC(N=C=O)CC2)CC1 (configuration not stated) | inactive | inactive | 8.63 µM (active) | inactive | inactive | inactive | inactive | – | – | –
5 | C=CC(C)(CCC=C(C)C)OC(=O)c1ccccc1 (configuration not stated) | inactive | inactive | inactive | – | inactive | inactive | inactive | inactive | inactive | –
6 | CCCCCCCCCO | inactive | inactive | – | – | inactive | inactive | inactive | inactive | inactive | inactive
7 | CC(C)c1ccccc1C(C)C | inactive | inactive | inactive | – | inactive | inactive | – | inactive | – | –
8 | O=C(O)[C@@H]1[C@H]2C[C@H]3c4[nH]c5ccccc5c4CCN3C[C@@H]2CC[C@@H]1O | inactive | inactive | – | – | inactive | inactive | inactive | inactive | – | inactive
9 | N=C(N=C(N)N)N1CCOCC1 | inactive | inactive | inactive | inactive | inactive | inactive | – | inactive | – | –
10 | COCCO | inactive | inactive | inactive | inactive | inactive | inactive | inactive | inactive | inactive | –
11 | CCN(CC)CCc1nc(-c2ccccc2)no1 | inactive | inactive | inactive | inactive | inactive | inactive | inactive | inactive | – | –
12 | CC1(C)[C@H]2CC[C@]1(C)[C@H](O)C2 | inactive | inactive | inactive | – | inactive | inactive | inactive | inactive | inactive | –
13 | CCN1CCC[C@H]1CNC(=O)c1c(OC)ccc(Br)c1OC | inactive | inactive | – | – | inactive | inactive | – | inactive | – | inactive
14 | CCOC(=O)CC(=O)c1cc(F)c(Cl)nc1Cl | inactive | inactive | inactive | inactive | inactive | inactive | – | inactive | – | –
15 | Cc1occc1S | inactive | inactive | inactive | inactive | inactive | inactive | inactive | inactive | inactive | –
16 | CC(=O)N(O)CCCCCNC(=O)CCC(=O)N(O)CCCCCNC(=O)CCC(=O)N(O)CCCCCN | inactive | inactive | inactive | inactive | inactive | inactive | inactive | inactive | inactive | –
17 | Oc1ccc(C(O)CNCCCCCCNCC(O)c2ccc(O)c(O)c2)cc1O (configuration not stated) | inactive | inactive | inactive | inactive | inactive | inactive | inactive | inactive | inactive | –
18 | CN(C)C/C=C(/c1ccc(Br)cc1)c1cccnc1 | inactive | inactive | inactive | inactive | inactive | inactive | inactive | – | inactive | –
19 | CCOc1nc2cccc(C(=O)O)c2n1Cc1ccc(-c2ccccc2-c2nn[nH]n2)cc1 | inactive | inactive | inactive | inactive | inactive | inactive | – | inactive | – | –
20 | CCCCCCCCC(CO)CCCCCC (configuration not stated) | inactive | inactive | inactive | inactive | inactive | inactive | – | inactive | – | –
21 | CCCCCCCCCCCCCCCC(=O)OC/C=C(C)/C=C/C=C(C)/C=C/C1=C(C)CCCC1(C)C | inactive | inactive | inactive | inactive | inactive | inactive | inactive | inactive | inactive | –
22 | Cc1nc2ccccc2n1Cc1ccc(Cl)cc1 | inactive | 13.3 µM (active) | – | inactive | inactive | inactive | – | – | – | –
23 | C=Cc1c(C)c2cc3[nH]c(cc4nc(cc5nc(cc1[nH]2)C(C)=C5CCC(=O)O)C(CCC(=O)O)=C4C)c(C)c3C=C | inactive | inactive | inactive | inactive | inactive | inactive | inactive | 15 µM (active) | inactive | –
24 | CC1=CCC(C(C)C)C=C1 (configuration not stated) | inactive | inactive | inactive | inactive | inactive | inactive | – | inactive | – | –
25 | Cc1ccccc1N=Nc1ccc(N=Nc2c(O)ccc3ccccc23)c(C)c1 | inactive | inactive | inactive | – | inactive | inactive | inactive | – | inactive | –
26 | CC(O)C1CCCCC1 (configuration not stated) | inactive | inactive | inactive | inactive | inactive | inactive | inactive | inactive | inactive | –
27 | COc1ccccc1OC(=O)Oc1ccccc1OC | inactive | 26.6 µM (active) | inactive | inactive | inactive | inactive | inactive | inactive | inactive | –
28 | CN1CCC(=C2c3ccccc3C=Cc3ccccc32)CC1 | inactive | inactive | inactive | – | inactive | inactive | – | – | – | –
29 | CCOc1ccc(NC(=O)CC(C)=O)cc1 | inactive | inactive | inactive | inactive | inactive | inactive | inactive | inactive | inactive | –
30 | CCCC[C@H]1CN(CC2CCOCC2)C(=O)OC12CCN(C1(C)CCN(C(=O)c3c(C)ncnc3C)CC1)CC2 | inactive | inactive | inactive | inactive | inactive | inactive | inactive | inactive | – | –
